VCAM1 TNFa pot: potentiators of TNFa-induced VCAM1 expression, primary screen, imaging, HUVEC, TNFa stimulus, immunofluorescence | 0.19% of 93,000 active | HUVEC TNFa-stimulated VCAM-1 immunofluorescence, high-content imaging; scaled per plate to unstimulated/TNFa-only wells | activation, % at 2 µM;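 active = activation above the screen mean plus 3 SD, with well images confirming the hit on visual review, cut at about 28% in these data, passing the limit was not always enough; inconclusive = activation above that limit but images do not confirm it; inactive = activation not above that limit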;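 also: signal is the number of cytoplasmic VCAM-1 stained grains per positive cell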
VCAM1 pot confirm: potentiators of TNFa-induced VCAM1 expression, confirmation, imaging, HUVEC, triplicate retest; shares compounds with VCAM1 TNFa pot; HUVEC TNFa-stimulated VCAM-1 immunofluorescence imaging; activation, % at 2 µM; 230 tested, under 10 active; AID 1034, 2008;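 active = activation above 30% in triplicate retests at 2 µM, then confirmed by visual review of the well images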;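 also: scaled per plate between unstimulated and TNFa-stimulated DMSO control wells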
* = called active by the depositor; u = inconclusive. This excerpt belongs to a sample that is enriched for hits.

SMILES | VCAM1 TNFa pot | others
CCC(=O)NC(c1ccc([N+](=O)[O-])cc1)c1c(O)ccc2ccccc12 (stereo not given) | -5.1
O=C(CCc1ccccc1)Nc1cc(C(F)(F)F)ccc1Cl | -6.6
O=C(Nc1ccc2c(c1)CCC2)c1cnccn1 | 5.7
O=c1[nH]nnc2sc3c(c12)CCCC3 | -44.1
C=CCNC(=O)CN1CCC(n2c(C)nc3cc(C(F)(F)F)ccc32)CC1 | 58.3* | VCAM1 pot confirm=-17.9
Cc1oc(C(=O)O)cc1COc1ccc2c3c(c(=O)oc2c1)CCC3 | -2.2
NC(=O)c1ccccc1N=Cc1ccccn1 | 39.5* | VCAM1 pot confirm=-12.7
CCCn1nc([N+](=O)[O-])c(C(C#N)c2nc3ccccc3s2)c(Cl)c1=O (stereo not given) | -50.7
Cn1c2c(c(=O)n(C)c1=O)CN(Cc1ccc3c(c1)OCO3)CN2 | 14.6
COCc1cc(Sc2c(Cl)cccc2Cl)nc(-c2ccccc2)n1 | 7.5
c1ccc(CSc2nnc(-c3ccncc3)o2)cc1 | 57.6* | VCAM1 pot confirm=-12.8
Cc1cc(Cl)c(S(=O)(=O)Nc2ccc(Cl)cn2)cc1OCC(N)=O | 29.0
CCOc1cc(NC(=O)c2ccccn2)c(OCC)cc1NC(=O)CC(C)C | -9.0
Cn1c(SCC(=O)NC2CCCCC2)nnc1-c1cccc(N)c1 | -53.6
O=C(N/N=C/C(Br)=C/c1ccccc1)c1n[nH]c2c1CCC2 | -90.8
Cc1nc(CS(=O)(=O)c2ccccc2)cc(N2CCOCC2)n1 | -3.0
Cc1cc(C)c2c(n1)sc1c(N3CCOCC3)ncnc12 | -60.8
CC1=CC(C)(C)N2C(=O)C3(C(C#N)=C(N)Oc4cc(C)oc(=O)c43)c3cccc1c32 (stereo not given) | 14.0
CN(CC(=O)Nc1nc2ccccc2s1)S(=O)(=O)c1ccccc1 | 16.3
COC(=O)CSC1=C(C#N)C(c2ccc(F)cc2)CC(=O)N1 (stereo not given) | 32.3* | VCAM1 pot confirm=-16.9
Cc1cc(SCC(N)=O)nc(SCC(=O)c2ccccc2)n1 | -1.8
Cc1cc(C)c2cc(CN(Cc3ccc4c(c3)OCO4)Cc3nnnn3Cc3ccco3)c(=O)[nH]c2c1 | 53.9* | VCAM1 pot confirm=-5.3
CCOc1ccc(S(=O)(=O)NCCC(=O)NCc2ccco2)cc1 | 1.2
O=C(NCc1cccnc1)c1ccc(COc2cccc3ccccc23)o1 | 7.7
CCn1c(SCc2nc(-c3cccs3)no2)nnc1-c1c[nH]c2ccccc12 | -8.1
SMILES | VCAM1 TNFa pot | others
N#CC1=C(N)Oc2n[nH]c(-c3ccccc3)c2C1c1cccnc1 (stereo not given) | 94.0* | VCAM1 pot confirm=-14.1
S=C(NN=C1CCCCCC1)Nc1ccc(Cl)cc1 | 35.1* | VCAM1 pot confirm=-24.7
CCOC(=O)CSc1nc(C2CC2)cc(-c2ccc(F)cc2)c1C#N | -9.0
O=C(Nc1ccc(-c2nc3ccccc3o2)cc1)c1ccc2c(c1)OCO2 | u | VCAM1 pot confirm=-15.9
Cc1cc(C(=O)OC2CCOC2=O)c2ccccc2n1 (stereo not given) | 7.4
COc1ccc(CCN2C(=O)CC(Sc3ncccc3C(=O)O)C2=O)cc1OC (stereo not given) | -27.0
CCOC(=O)C1=C(c2cccc(F)c2)NC(=S)NC1C (stereo not given) | -6.1
CCCSc1nnc(C(C)C)n1N | -3.8
CCOC(=O)c1c(N)sc(-c2ccccc2)c1C | 45.3* | VCAM1 pot confirm=-10.1
Cn1c(CN2CCOCC2)nnc1SCC(=O)NC1CCCCC1 | u | VCAM1 pot confirm=-16.9
CCOc1ccc(CCNC(=O)Cn2c(=O)oc3ccccc32)cc1OCC | 0.0
COC(=O)C1=C(C)N(C2CCCC2)C(=O)C1(NC(C)=O)C(F)(F)F (stereo not given) | 14.4
CC(C)n1c(CN2CCN(C)CC2)nc2c1c(=O)n(C)c(=O)n2C | -0.7
N/C(=N\OC(=O)c1ccc(Br)cc1)c1ccccc1 | 57.8* | VCAM1 pot confirm=-14.7
O=C(CSCCO)Nc1cc(C(F)(F)F)ccc1Cl | 5.8
CCCCCn1c(CCC(=O)Oc2ccccc2OC)nc2c1c(=O)[nH]c(=O)n2CCCC | 2.0
O=S(=O)(Cc1cc(Sc2ccc(Cl)cc2)nc(-c2ccccc2)n1)c1ccccc1 | 50.1* | VCAM1 pot confirm=-20.0
CCOc1ccc(-c2nc(-c3cccnc3)no2)cc1 | 2.9
C=CCNC(=O)CCCOc1ccc(C)cc1 | 0.9
COCCSc1nnc(NC(=O)CSCc2ccccc2)s1 | 19.6
Cc1cccc(/C(N)=N/OC(=O)c2ccco2)c1 | 2.5
O=C(NCc1ccco1)c1cc2c(s1)CCCCC2 | 22.2
CCc1ccc(OCC(=O)NCc2ccco2)c(Br)c1 | -6.8
Cc1c(C(=O)O)sc2nc3n(c(=O)c12)CCC(C)CC3 (stereo not given) | 0.0
CC(Nc1cc(=O)n(C)c(=O)[nH]1)c1ccccc1 (stereo not given) | -9.1
CCOC(=O)c1cc(C)n(CCc2ccccc2)c1C | -9.0
Cc1ccc(CC2(O)CC(C)N(C)CC2C)c(C)c1 (stereo not given) | 7.2
Cc1ccc(-c2nnc(SCC(C)C)n2C)cc1 | -8.1
